# In PMC5540273 (PLoS ONE, 2017):
# Assays:
# Conditions in all cases: concentration: 1 μM, replicates: in singlicate; n = 1
# [1] = test system: T1, LKB1
# T1 construct: gene STK11
# [2] = test system: T2, LOK
# T2 construct: gene STK10
# [3] = test system: LRRK2
# [4] = test system: LTK
# [5] = test system: LYN
# [6] = test system: T3, LZK
# T3 construct: gene MAP3K13
# [7] = test system: MAK
# [8] = test system: MAP3K15
# [9] = test system: MAP3K1
# [10] = test system: MAP3K2
# 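Note: KINOMEscan kinase panel screen.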
Compound,%Inh [1] [%],%Inh [2] [%],%Inh [3] [%],%Inh [4] [%],%Inh [5] [%],%Inh [6] [%],%Inh [7] [%],%Inh [8] [%],%Inh [9] [%],%Inh [10] [%]
CS(=O)(=O)CCNCc1nc(-c2ccc3ncnc(Nc4ccc(OCc5cccc(F)c5)c(Cl)c4)c3c2)cs1.Cl [GW583340],17,20,0,0,0,0,23,0,0,0
O=C(CCO)NCCn1ccc2ncnc(Nc3ccc(Oc4cccc(C(F)(F)F)c4)c(Cl)c3)c21,39,72,0,0,8,0,0,0,0,0
CSc1nn2c(=O)cc(N3CCOCC3)nc2n1Cc1cccc(Cl)c1Cl [GSK2347225],0,0,0,4,10,0,24,0,6,1
COC(=O)c1cccc(NC(=O)NCCNc2ccnc(Nc3ccc(F)cc3)n2)c1 [GSK1379883],16,0,0,0,0,1,26,0,0,0
